Results on 40 compounds are retold here after PubChem BioAssay AID492948 (National Center for Advancing Translational Sciences (NCATS), 2010).

The structures appear in SMILES notation. Results filed as inconclusive are left out. A number with no mark means an inactive call. The source made the active and inactive calls. The call rests on the fitted dose curve; in most records, active means well fitted activation curve with a large enough effect; inconclusive means small, poorly fitted or top-dose-only effect; inactive means no such curve, though single readings can be large or run the other way.
Potency means the concentration at half of the fitted maximal effect.

The nature of this experiment: qHTS Assay for Agonists of the Relaxin Receptor RXFP1: V1B Hit Validation.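 Further: counter-screen in HEK293 cells expressing V1B rather than RXFP1 for selectivity; nearly all actives have a fitted effect of over 65% in size.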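 On activation: cAMP accumulation with PDE4 inhibitor Ro 20-1724 present during compound exposure; 0% = buffer alone basal and 100% = 29 nM porcine relaxin.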 Particulars: HEK293 V1B cells, cAMP TR-FRET, 30 min; series mostly up to 115 µM; activation: at the top concentration. The text has this: NIH Chemical Genomics Center [NCGC]
NIH Molecular Libraries Probe Production Centers Network [MLPCN]
Assay Submitter (PI): Alexander Agoulnik
The relaxin hormone is involved in the variety of biological functions in normal tissues and diseases. The role of relaxin is well-established in female reproduction and parturition, mammary gland and endometrial development, maintenance of myometrial quiescence during pregnancy. Relaxin signaling through its G protein-coupled receptor (GPCR) RXFP1 results in ECM remodeling through regulation of collagen deposition, cell invasiveness, proliferation and overall tissue homeostasis. […] Recombinant human relaxin (rhRlx) is currently being tested in clinical trials as a protective agent in congestive heart failure, in treating severe preeclampsia, and as an anti-fibrotic agent in systemic sclerosis.
Upon relaxin binding RXFP1 activation leads to the activation of adenylate cyclase (AC) via Gs. cAMP will activate PKA, which phosphorylates many signaling proteins. Thus, detection of cAMP increase is an easy and reliable indication of relaxin receptor activation. To screen for agonists of the relaxin receptor, a HEK293T cell line stably transfected with RXFP1 was used. RXFP1 activation was assayed by changes in cAMP levels as detected with a time-resolved fluorescence energy transfer (TR-FRET) cAMP detection kit.
This assay measures activation of a cell expressing […], another GPCR targeted by relaxin, to determine the selectivity of compounds for RXFP1.
NCGC Assay Protocol Summary:
This is a cell-based assay for cAMP second messenger response to screen for agonists of the RXFP2 receptor. The assay was conducted in the presence of a PDE4 inhibitor (Ro 20174). The cells were lysed and the cAMP levels were measured with a TR-FRET cAMP kit. Presence of cAMP in the cell lysate disrupts binding between the cryptate-labeled anti-cAMP and d2-labeled cAMP pair, leading to a decrease in the TR-FRET signal. Data were normalized to the controls for basal activity (buffer only) and 100% activity (29 nM porcine relaxin). The EC50 values were determined from concentration-response data modeled with the standard Hill equation
1536-well assay protocol for the HEK293 V1B cAMP assay:
(1) Add 3 ul HEK293 RXFP2 cell culture. 2000 cells/well in DMEM/F12, 10% FBS, 1x Pen/Strep (dispensed offline with MultiDrop Combi).
(3) Add 23 nl compounds in DMSO solution. Final concentration was 0.5 - 58 uM.
(4) Incubate 30 min at 37C, 5% CO2.
(5) Add 1 ul cAMP-d2 in lysis buffer (HTRF cAMP HiRange kit, CisBio).
(6) Add 1 ul anti-cAMP antibody-cryptate in lysis buffer (HTRF cAMP HiRange kit, CisBio).
(7) Incubate 30 min at room temperature.
(6) Detect the assay plate in a ViewLux plate reader (PerkinElmer) with Ex=320 nm, Em1=615 nm and Em2=665 nm.
Keywords: relaxin, RXFP1, RXFP2, G-protein coupled receptor, cAMP, agonist, high throughput screening, MLSMR, MLSCN, NIH Roadmap, qHTS and NCGC
For `CCN(CC)S(=O)(=O)c1cccc(N=Nc2c(O)c3ccccc3oc2=O)c1`, the Potency is 27.5 µM (active). For the compound `CC(C)n1cnc2c(N(C)c3cccc(Cl)c3)nc(N(CCO)CCO)nc21`, the “activation” value is -3.24%. Still for that read-out and setting: as for `Cc1ccc(C(=O)Nc2cccc(C(F)(F)F)c2)cc1NC(=O)c1cnnc2ccccc12`, the figure is 4.89%. Consider `Cc1nc2scc(C)n2c(=O)c1S(=O)(=O)N1CCN(c2ccccn2)CC1`, for which the Potency was 30.9 µM (active). Turning to `COc1ccc(Nc2ncc(C#N)c(N)n2)c(OC)c1`, the “activation” value is -2.08%. As to `O=C(Nc1ccccc1C(=O)Nc1ccccc1C(=O)NCc1ccco1)c1ccco1`, the Potency result was “inactive”.

Regarding `O=C(Nc1ccccc1C(=O)O)c1ccc(NC(=O)C2CC2)cc1`, the “activation” value was 2.23%. On to `Cc1ccc2[nH]c3c(=S)nc[nH]c3c2c1`, for which the Potency is 6.15 µM (active).

Turning to `Cc1cc(C)c(NC(=O)CS(=O)CC(=O)Nc2ccc(F)cc2F)c(C)c1` (stereo not given), the “activation” value is 3.65%. In the case of `CCc1nnc(NC(=O)CSc2nc(C)nc3c2c(=O)n(C)c(=O)n3C)s1`, the Potency is 9.74 µM (active). In the case of `CCN(CC)CCCCCC(=O)Nc1ccccc1C(=O)Nc1ccccc1`, the “activation” value is -2.76% [at 127 µM]. In the case of `COC(=O)Cn1cnc2c(C#N)c3n(c2c1=O)CCCCC3`, the Potency is 13.8 µM (active). On the same count and under the same terms, the value for `CC(=O)Nc1ccc(S(=O)(=O)NCc2cc(=O)n(C)c(=O)n2C)cc1` was 30.9 µM (active); that for `N#CCCSc1ncnc2c1oc1ccccc12` was 19.4 µM (active). Turning to `O=c1oc2cc(O)c(Cl)cc2c2ccccc12`, the Potency is 6.9 µM (active). Still for that read-out and setting: as for `O=C(Cn1cnc2c(nnn2-c2ccc(F)cc2)c1=O)NCC1CCCO1` (stereo not given), the figure is 8.7 µM (active). As for `CC(C)(C)C(=O)Nc1ccccc1C(=O)NCc1ccco1`, the “activation” value was 1.03% [at 127 µM]. The same measure, in the same setting: the value for `COc1ccc(/C=C2/SC(=O)N(CCC(=O)Nc3ccc(C)cc3)C2=O)cc1OC` was -74%; that for `COc1ccc(CNC(=O)CN2C(=O)NC(C)(c3cccc(Br)c3)C2=O)cc1` (stereo not given) was 1.48%. Take `CCCC(=O)Nc1ncnc2c1ncn2[C@@H]1O[C@@H]2COP(=O)(O)O[C@H]2[C@H]1OC(=O)CCC`: the Potency is 1.38 µM (active).

On to `O=C(Nc1cc(S(=O)(=O)N2CCOCC2)ccc1N1CCOCC1)c1cn2ccccc2n1`, for which the Potency is 30.9 µM (active). Consider `O=C(Nc1ccccc1C(=O)NCCc1ccc(O)cc1)c1ccco1`, for which the “activation” value was 3.88% [at 127 µM]. Regarding `CC(=O)c1sc(NC(=O)C(C)C)nc1C`, the Potency is 17.3 µM (active). `Cc1ccccc1NC(=O)CNc1ccccc1C(=O)NCc1ccco1`: the “activation” value is 7.03% [at 127 µM]. With `COc1ccccc1NC(=O)CCCc1nnc2n(C)c(=O)c3sccc3n12`, the Potency is 13.8 µM (active).

For the compound `CCC(=O)Nc1ccc(-n2nnnc2SCC(=O)NNC(=O)c2ccco2)cc1`, the “activation” value was 1.43%. For the compound `CCN(CC)c1ccc(S(=O)(=O)N2CCOCC2)cc1NC(=O)CSc1nncn1C`, the Potency is 12.3 µM (active). As to `C[C@H](Cc1ccccc1)Nc1ncnc2c1ncn2[C@@H]1O[C@H](CO)[C@@H](O)[C@H]1O`, the Potency is 21.9 µM (active). Regarding `Cc1cccc(NC(=O)c2ccccc2NC(=O)C2CCCCC2)c1C`, the “activation” value is -3.76% [at 127 µM]. As for `COC(=O)c1sc(N2C(=O)C(O)=C(C(=O)c3ccc(C)o3)C2c2ccc(F)cc2)nc1C` (stereo not given), the Potency is 2.75 µM (active). On to `O=C(Nc1ccccc1C(=O)NCCN1CCOCC1)c1ccco1`, for which the “activation” value was 3.24% [at 127 µM]. Take `CCN(CC)C(=O)c1cc(Cl)ccc1NC(=O)c1ccco1`: the “activation” value is 2.42% [at 127 µM]. For the compound `CCOC(=O)N1CCN(S(=O)(=O)c2c(C)nc3scc(C)n3c2=O)CC1`, the Potency was 24.5 µM (active). Same read-out and setting: the value for `CCOC(=O)CNC(=O)CSc1nc2c(C)cccc2cc1CC` was 17.3 µM (active). For `CCN(CC)S(=O)(=O)c1ccc2c(c1)N(CC(=O)Nc1cccnc1Cl)C(=O)CO2`, the Potency is 17.3 µM (active).

As for `CC1(C)O[C@@H]2[C@H](O1)[C@@H](COS(=O)(=O)O)O[C@H]2n1cnc2c(N)ncnc21`, the Potency was 3.88 µM (active). The same measure, in the same setting: the value for `O=[N+]([O-])c1cc2c(c(CSc3nnc4ccccn34)c1)OCOC2` was 12.3 µM (active). Take `O=C(Nc1ccccc1C(=O)N1CCN(c2ccccc2)CC1)c1ccco1`: the “activation” value is -5.2% [at 127 µM]. The same measure, in the same setting: as for `COc1ccc(CC(=O)N/N=C/c2cccnc2)cc1OC`, the figure is -5.08%. Consider `COc1ccc(Cl)cc1-c1n[nH]c(=S)o1`, for which the Potency is 4.35 µM (active).
